PubChem BioAssay (Tox21)
Inconclusive results are not listed. A call without a number means that no potency is given here. The source holds several records for some structures; these can differ, active in one and inactive in another. The source made the active and inactive calls. Unless noted, calls follow the shape of the full dose curve.

What was measured:
[1] = Nuclear factor erythroid 2-related factor 2/antioxidant responsive element (Nrf2/ARE) small molecule agonists: qHTS cell viability counter screen in human keratinocytes (AID 1919968; active = well fitted cell-killing curve with a large enough effect in the repeat runs; also: nearly all actives have a fitted effect of over 55% in size)
In short: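 Stably transfected HaCaT (KeratinoSens), 1,500/well. Test agents in DMSO were applied for 23 h, 37 C/5% CO2. CellTiter-Fluor was incubated 1 h before the fluorescence read.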

[2] = biological target: Gonadotropin-releasing hormone receptor (Homo sapiens) (UniProt P30968); assay: Human gonadotropin-releasing hormone receptor (GnRHR) small molecule agonists, calcium flux assay in GnRHR-HEK293 cells (AID 1920063); also: nearly all actives have a fitted effect of over 35% in size
Chain of Gonadotropin-releasing hormone receptor (Homo sapiens) (P30968 whole entry, looked up): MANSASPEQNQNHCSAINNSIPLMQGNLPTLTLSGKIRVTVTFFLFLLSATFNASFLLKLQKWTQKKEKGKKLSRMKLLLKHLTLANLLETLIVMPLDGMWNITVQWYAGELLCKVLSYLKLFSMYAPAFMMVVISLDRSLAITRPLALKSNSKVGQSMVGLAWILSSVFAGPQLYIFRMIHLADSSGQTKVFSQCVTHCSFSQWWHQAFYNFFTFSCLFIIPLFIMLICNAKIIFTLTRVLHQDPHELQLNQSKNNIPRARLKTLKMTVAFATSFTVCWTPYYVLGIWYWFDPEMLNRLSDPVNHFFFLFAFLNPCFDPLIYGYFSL
In short: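 Stable human GnRHR HEK293 line. 18 h plating, then calcium dye for 1 h at 37 C. Agonist-mode compound addition from DMSO stocks; fluorescence monitored 3 min.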

[3] = G protein-coupled receptor (GPCR) small molecule agonists, calcium flux assay: HEK293 wild type cell line counter screen (AID 1920065)
In short: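 Following 18 h incubation at 37 C/5% CO2, plates got calcium dye for 1 h; compounds, ATP or DMSO were then pinned in and fluorescence followed kinetically (480/540 nm).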

[4] = p53 small molecule agonists, cell-based qHTS assay with human liver microsomes (AID 1963577);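 also: p53 response element beta-lactamase reporter cells with liver microsomes plus NADPH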
In short: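 16 h, 37 C exposure of p53RE-bla cells to compounds with human liver microsomes and NADPH (0.5 mg/mL final each); detection via LiveBLAzer mixture, 2 h dark at room temperature.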

[5] = p53 small molecule agonists, cell-based qHTS assay with rat liver microsomes (AID 1963578)
In short: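 With rat liver microsomes and NADPH present (0.5 mg/mL final each), p53RE-bla cells are treated with compound for 16 h at 37 C. LiveBLAzer detection mixture is then applied for 2 h at room temperature in the dark.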

[6] = p53 small molecule agonists, cell-based qHTS assay with human liver microsomes: qHTS cell viability counter screen (AID 1963579); also: nearly all actives have a fitted effect of over 45% in size
In short: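 In this multiplexed counter screen, the reporter plates were subsequently treated with CellTiter-Glo so that cell viability, reflected by luminescence, could be recorded for p53RE-bla cells dosed 16 h with compounds under microsomal activation (HLM and NADPH).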

[7] = p53 small molecule agonists, cell-based qHTS assay with rat liver microsomes: qHTS cell viability counter screen (AID 1963580); also: nearly all actives have a fitted effect of over 45% in size
In short: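 Cytotoxicity counter screen: intracellular ATP read by CellTiter-Glo luminescence in the p53 reporter wells. HCT-116 p53RE-bla cells were treated for 16 h at 37 C alongside rat liver microsomes and NADPH, each 0.5 mg/mL final.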

[8] = p53 small molecule agonists, cell-based qHTS assay: qHTS cell viability counter screen (AID 1963581); also: nearly all actives have a fitted effect of over 45% in size
In short: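 qHTS counter screen: 16 h compound exposure at 37 C of p53RE-bla HCT-116 cells (4,000 per well, seeded 5 h prior), cell viability by ATP luminescence.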

[9] = p53 small molecule agonists, cell-based qHTS assay (AID 1963582; active = well fitted activation curve with a large enough effect in the signal ratio in the repeat runs, not every such curve was filed as active; the % refers to the signal ratio)
In short: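 Measured: fluorescence from cleaved LiveBLAzer substrate. System: p53RE-bla cells, 16 h compound treatment at 37 C, 2 h substrate step at room temperature.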

[10] = biological target: 5-hydroxytryptamine receptor 2A (Homo sapiens) (UniProt P28223); assay: 5-hydroxytryptamine receptor 2A (HTR2A) small molecule antagonists, cell-based qHTS assay (AID 1963586); also: nearly all actives have a fitted effect of over 45% in size
Chain of 5-hydroxytryptamine receptor 2A (Homo sapiens) (P28223 whole entry, looked up): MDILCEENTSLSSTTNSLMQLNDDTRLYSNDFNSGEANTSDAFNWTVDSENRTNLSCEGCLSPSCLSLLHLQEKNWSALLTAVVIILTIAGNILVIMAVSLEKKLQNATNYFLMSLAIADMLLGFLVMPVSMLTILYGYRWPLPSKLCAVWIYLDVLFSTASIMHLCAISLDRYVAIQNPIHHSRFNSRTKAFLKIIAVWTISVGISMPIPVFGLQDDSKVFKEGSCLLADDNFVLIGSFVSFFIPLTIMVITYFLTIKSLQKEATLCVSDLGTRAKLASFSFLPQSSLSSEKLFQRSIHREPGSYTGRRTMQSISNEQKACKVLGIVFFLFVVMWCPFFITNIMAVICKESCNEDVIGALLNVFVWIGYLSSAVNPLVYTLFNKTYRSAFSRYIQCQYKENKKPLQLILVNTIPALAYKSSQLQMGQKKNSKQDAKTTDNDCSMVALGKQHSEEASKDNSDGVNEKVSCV
In short: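 CHO cells stably expressing human HTR2A were plated for 18 h at 37 C, then loaded with calcium dye for 1 h. Compounds were preincubated 5 min at room temperature before DOI (4 nM solution) was added. Kinetic fluorescence was read for 3 min.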

[11] = biological target: 5-hydroxytryptamine receptor 2A (Homo sapiens) (UniProt P28223); assay: 5-hydroxytryptamine receptor 2A (HTR2A) small molecule agonists, cell-based qHTS assay (AID 1963587); also: nearly all actives have a fitted effect of over 30% in size; also: potency is read from the fitted curve at half-maximal effect
In short: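 Kinetic calcium-flux fluorescence (2 min, 1 sec intervals) after compound addition in agonist mode. HTR2A-CHO cells were cultured 18 h, then dye-loaded 1 h at 37 C.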

[12] = biological target: Muscarinic acetylcholine receptor M1 (Homo sapiens) (UniProt P11229); assay: Cholinergic receptor muscarinic 1 (CHRM1) small molecule antagonists, cell-based qHTS assay (AID 1963588); also: nearly all actives have a fitted effect of over 40% in size; also: potency is read from the fitted curve at half-maximal effect
Chain of Muscarinic acetylcholine receptor M1 (Homo sapiens) (P11229 whole entry, looked up): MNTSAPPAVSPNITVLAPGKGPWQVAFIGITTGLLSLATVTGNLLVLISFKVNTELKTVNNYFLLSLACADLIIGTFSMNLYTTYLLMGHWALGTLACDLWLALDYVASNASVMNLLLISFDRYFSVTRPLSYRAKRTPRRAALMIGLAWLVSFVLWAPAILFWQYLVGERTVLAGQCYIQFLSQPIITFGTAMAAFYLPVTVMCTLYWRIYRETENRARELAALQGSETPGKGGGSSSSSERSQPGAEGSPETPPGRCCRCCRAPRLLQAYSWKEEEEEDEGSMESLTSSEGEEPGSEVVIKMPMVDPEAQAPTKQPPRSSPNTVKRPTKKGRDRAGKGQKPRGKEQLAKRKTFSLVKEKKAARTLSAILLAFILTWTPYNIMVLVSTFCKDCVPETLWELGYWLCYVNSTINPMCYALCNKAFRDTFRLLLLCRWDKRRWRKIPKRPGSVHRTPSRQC
In short: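 Compounds were tested at 15 concentrations in three independent runs. Dye-loaded CHRM1-CHO cells were exposed 5 min at room temperature before stimulation by acetylcholine added at 50nM. Intracellular calcium was read kinetically on FDSS for 3 min.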

[13] = biological target: Muscarinic acetylcholine receptor M1 (Homo sapiens) (UniProt P11229); assay: Cholinergic receptor muscarinic 1 (CHRM1) small molecule agonists, cell-based qHTS assay (AID 1963589); also: nearly all actives have a fitted effect of over 35% in size
In short: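 Kinetic fluorescence (1 s intervals) of calcium-sensitive dye in human M1 CHO cells after compound addition; cells pre-incubated 18 h at 37 C/5% CO2 and dye-loaded 1 h.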

[14] = cAMP Responsive Elements (CRE) small molecule agonists, cell-based qHTS assay (AID 1963590)
In short: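 Test agents in DMSO were incubated 3 h at 37 C/5% CO2 with CRE-bla HEK 293T cells seeded 18 h earlier; LiveBLAzer B/G FRET substrate was added and read after 2 h at room temperature.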

[15] = cAMP Responsive Elements (CRE) small molecule antagonists, cell-based qHTS assay (AID 1963591; active = well fitted inhibition curve with a large enough effect in the signal ratio in the repeat runs, not every such curve was filed as active; the % refers to the signal ratio)
In short: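 Reporter line CRE-bla HEK 293T in dialyzed-FBS DMEM; cells preincubated 18 h, treated 3 h with compound plus NKH477 (0.25 uM final); LiveBLAzer FRET, 2 h RT.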

[16] = biological target: Beta-2 adrenergic receptor (Homo sapiens) (UniProt P07550); assay: Adrenergic beta2 receptor (ADRB2) small molecule antagonists, cell-based qHTS assay (AID 1963592); also: series mostly up to about 92 µM; nearly all actives have a fitted effect of over 50% in size
Chain of Beta-2 adrenergic receptor (Homo sapiens) (P07550 whole entry, looked up): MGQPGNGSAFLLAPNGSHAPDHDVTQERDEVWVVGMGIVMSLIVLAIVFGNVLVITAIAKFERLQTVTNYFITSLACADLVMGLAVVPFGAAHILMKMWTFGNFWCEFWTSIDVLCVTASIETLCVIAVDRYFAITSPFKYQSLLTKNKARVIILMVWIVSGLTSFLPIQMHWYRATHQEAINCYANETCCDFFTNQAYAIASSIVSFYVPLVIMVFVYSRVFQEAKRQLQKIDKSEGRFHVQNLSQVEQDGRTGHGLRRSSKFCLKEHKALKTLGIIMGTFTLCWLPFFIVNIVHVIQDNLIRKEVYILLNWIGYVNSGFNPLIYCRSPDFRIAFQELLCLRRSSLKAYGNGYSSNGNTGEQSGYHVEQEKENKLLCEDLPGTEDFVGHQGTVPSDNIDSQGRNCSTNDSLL
In short: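 Assay format: CHO-ADRB2 cells, 18-20hr seeding at 37C/5% CO2, then compound plus 1nM isoproterenol agonist mix for 0.5hr RT. Homogeneous time-resolved fluorescence cAMP detection after 1hr, expressed as 665/615 nm ratio.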

[17] = biological target: Beta-2 adrenergic receptor (Homo sapiens) (UniProt P07550); assay: Adrenergic beta2 receptor (ADRB2) small molecule agonists, cell-based qHTS assay (AID 1963593);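 also: CHO cells stably overexpressing human ADRB2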
In short: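 CHO cells stably over-expressing ADRB2 were plated overnight at 37C, then dosed with compounds plus a stimulation mix containing 100uM IBMX and 25uM Ro-20-1724 for 0.5hr at room temperature. cAMP was measured by HTRF competition, 1hr.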

[18] = biological target: D(2) dopamine receptor (Homo sapiens) (UniProt P14416); assay: Dopamine D2 receptor (DRD2) small molecule agonists, cell-based qHTS assay (AID 1963594); also: nearly all actives have a fitted effect of over 35% in size
Chain of D(2) dopamine receptor (Homo sapiens) (P14416 whole entry, looked up): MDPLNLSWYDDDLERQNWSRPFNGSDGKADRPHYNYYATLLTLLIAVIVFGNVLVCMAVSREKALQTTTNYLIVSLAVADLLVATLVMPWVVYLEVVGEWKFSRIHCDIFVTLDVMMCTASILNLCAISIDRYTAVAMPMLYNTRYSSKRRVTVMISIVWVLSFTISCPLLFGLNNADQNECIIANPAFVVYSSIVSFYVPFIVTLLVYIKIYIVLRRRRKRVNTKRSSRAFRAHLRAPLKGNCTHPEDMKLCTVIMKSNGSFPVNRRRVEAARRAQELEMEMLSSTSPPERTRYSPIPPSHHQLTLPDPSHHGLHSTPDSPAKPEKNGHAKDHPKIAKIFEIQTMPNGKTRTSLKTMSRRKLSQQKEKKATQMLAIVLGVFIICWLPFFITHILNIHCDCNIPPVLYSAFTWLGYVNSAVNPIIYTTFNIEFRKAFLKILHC
In short: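 cAMP accumulation in DRD2-HEK293 cells measured by HTRF after 1 h detection; compounds added 10 min before NKH477 (200nM […]) forskolin-analogue stimulation, 30 min at room temperature, with Ro20-1724 present at 0.1 mM final.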

[19] = biological target: D(2) dopamine receptor (Homo sapiens) (UniProt P14416); assay: Dopamine D2 receptor (DRD2) small molecule antagonists, cell-based qHTS assay (AID 1963595; active = well fitted inhibition curve with a large enough effect in the signal ratio in the repeat runs, with a control signal flat; the % refers to the signal ratio)
In short: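 DRD2-HEK293; 0.1 mM Ro20-1724; cpd 10 min RT; NKH477 200 nM + quinpirole 12 nM, 30 min RT; HTRF cAMP (cAMP-d2/anti-cAMP cryptate), 665/620 nm ratio after 1 h.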

Row | Structure (SMILES) | Potency [1] | Potency [2] | Potency [3] | Potency [4] | Potency [5] | Potency [6] | Potency [7] | Potency [8] | Potency [9] | Potency [10] | Potency [11] | Potency [12] | Potency [13] | Potency [14] | Potency [15] | Potency [16] | Potency [17] | Potency [18] | Potency [19]
1 | Nc1cccc(Cl)c1 | inactive | inactive | inactive | inactive | inactive | inactive | inactive | inactive | inactive | inactive | inactive | inactive | inactive | inactive | inactive | inactive | inactive | inactive | inactive
2 | CC(C)C(C)(N)C#N (stereo unspecified) | inactive | inactive | inactive | inactive | inactive | inactive | inactive | inactive | inactive | inactive | inactive | inactive | inactive | inactive | inactive | inactive |  | inactive | inactive
3 | Cn1c(N)nc2c3cccnc3ccc21 | inactive | inactive | inactive | inactive | inactive | inactive | inactive | inactive |  | inactive | inactive | inactive | inactive | inactive |  | inactive | inactive | inactive | inactive
4 | Clc1cnc(Oc2ccc(Oc3ncc(Cl)cc3Cl)cc2)c(Cl)c1 | inactive | inactive | inactive | inactive | inactive |  | inactive | inactive | inactive | inactive | inactive | inactive | inactive | inactive | inactive | inactive | inactive | inactive | inactive
5 | c1ccc(P(c2ccccc2)c2ccccc2)cc1 | inactive | inactive | inactive | inactive | inactive | inactive | inactive | inactive | inactive | inactive | inactive | inactive | inactive | inactive | inactive | inactive | inactive | inactive | inactive
6 | NCC(O)c1ccc(O)cc1 (stereo unspecified) | inactive | inactive | inactive | inactive | inactive | inactive | inactive | inactive |  | inactive |  | inactive | inactive | inactive | inactive | inactive | inactive | inactive | inactive
7 | CCCCOP(=O)(CCCC)OCCCC | inactive | inactive | inactive | inactive | inactive | inactive | inactive | inactive |  | inactive | 19.5 µM (active) | inactive | inactive | inactive | inactive | inactive | inactive | inactive | inactive
8 | CC(C)OS(C)(=O)=O | inactive | inactive | inactive | inactive | inactive | inactive | inactive | inactive |  | inactive | inactive | inactive | inactive | inactive | inactive | inactive | inactive | inactive | inactive
9 | C=C(C)CCl | inactive | inactive | inactive | inactive | inactive | inactive | inactive | inactive | inactive | inactive | inactive | inactive | inactive | inactive | inactive | inactive |  | inactive | inactive
10 | C[C@H]1O[C@H](OC2[C@@H](O)[C@@H](O)C(O)[C@H](O)[C@H]2O)[C@@H](N)C[C@@H]1N=C(N)C(=O)O (stereo partly specified) | inactive | inactive | inactive | inactive | inactive | inactive | inactive | inactive | inactive | inactive |  | inactive | inactive | inactive |  | inactive |  | inactive | inactive
11 | COC(C)(C)CCCC(C)C/C=C/C(C)=C/C(=O)OC(C)C (stereo unspecified) | inactive | inactive | inactive | inactive | inactive | inactive | inactive | inactive | inactive | inactive | inactive | 3.3 nM (active) and inactive | inactive | inactive |  | inactive | inactive | inactive | inactive
12 | C=CCOCC1CO1 (stereo unspecified) | inactive | inactive | inactive | inactive | inactive | inactive | inactive | inactive | inactive |  | inactive |  | inactive | inactive | inactive | inactive | inactive |  | inactive
13 | CC(O)CN(CC(C)O)CC(C)O (stereo unspecified) | inactive | inactive | inactive | inactive | inactive | inactive | inactive | inactive | inactive | inactive | inactive | inactive | inactive | inactive |  |  | inactive | inactive | inactive
14 | O=C/C=C/c1ccco1 | inactive | inactive | inactive | inactive | inactive | inactive | inactive | inactive | inactive |  | inactive |  | inactive | inactive | inactive | inactive |  | inactive | 
15 | CC(=O)C1CCOC1=O (stereo unspecified) | inactive | inactive | inactive | inactive | inactive | inactive | inactive | inactive | inactive |  | inactive | inactive | inactive | inactive | inactive | inactive | inactive | inactive | 
